PubChem BioAssay AID1159580 (chemical genetic matrix, 2015)
Values joined by “and” are separate entries in the source; they are usually repeats but may differ in a detail not shown here. Equal values may be shown once. Hit rate of the full screen: of about 5,500 compounds, about 2,000 (36%) were called active. Roughly 18% stayed inconclusive and do not appear here. Cut-off read from the data, not from the text of the source: active = normalized growth mostly below about 0.91 (no sharp cut-off); inconclusive = no clear call, values can overlap the other calls; inactive = mostly above about 0.92. This is one part of the list.

Test: chemical genetic growth profiling, strain panel (AID 1159580);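 note: tested at 20 µM; growth read once vehicle control cultures reached saturation at 30 °C; 1 = growth at the plate median or of vehicle wells; lower values mean less growth of the strain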
Conditions: S. cerevisiae deletion strains, growth OD

Measured: normalized growth

O=NN(CCCl)C(=O)NCCCl
0.928 (inactive) and 0.341 (active): locus YJL095W, strain BCK1, stronger effect = lower value
1.03 (inactive) and 0.315 (active): locus YHR030C, strain SLT2, stronger effect = lower value
active: locus YBR231C, strain swc5, stronger effect = lower value 0.604 | locus YBR279W, strain paf1, stronger effect = lower value 0.929 | locus YCL011C, strain gbp2, stronger effect = lower value 0.902 | locus YCL016C, strain dcc1, stronger effect = lower value 0.847 | locus YCL061C, strain MRC1, stronger effect = lower value 0.916 | locus YDR159W, strain sac3, stronger effect = lower value 0.855 | locus YDR334W, strain swr1, stronger effect = lower value 0.876 | locus YDR392W, strain spt3, stronger effect = lower value 0.562 | locus YDR502C, strain sam2, stronger effect = lower value 0.881 | locus YEL003W, strain gim4, stronger effect = lower value 0.803 | locus YER015W, strain faa2, stronger effect = lower value 0.899 | locus YER016W, strain bim1, stronger effect = lower value 0.875 | locus YER155C, strain BEM2 (second series), stronger effect = lower value 0.583 | locus YFR010W, strain ubp6, stronger effect = lower value 0.836 | locus YGL078C, strain dbp3, stronger effect = lower value 0.912 | locus YGL240W, strain doc1, stronger effect = lower value 0.682 | locus YGR135W, strain pre9, stronger effect = lower value 0.846 | locus YHR013C, strain ard1, stronger effect = lower value 0.64 | locus YHR079C, strain IRE1, stronger effect = lower value 0.298 | locus YHR142W, strain chs7, stronger effect = lower value 0.87 | locus YIL125W, strain kgd1, stronger effect = lower value 0.926 | locus YJL129C, strain trk1, stronger effect = lower value 0.759 | locus YJL164C, strain tpk1, stronger effect = lower value 0.878 | locus YJR043C, strain POL32, stronger effect = lower value 0.74 | locus YJR066W, strain TOR1, stronger effect = lower value 0.389 | locus YKL009W, strain mrt4, stronger effect = lower value 0.851 | locus YKL160W, strain elf1, stronger effect = lower value 0.86 | locus YLR113W, strain HOG1, stronger effect = lower value 0.312 | locus YLR221C, strain rsa3, stronger effect = lower value 0.851 | locus YLR320W, strain mms22, stronger effect = lower value 0.589 | locus YLR357W, strain rsc2, stronger effect = lower value 0.813 | locus YLR418C, strain cdc73, stronger effect = lower value 0.601 | locus YML120C, strain ndi1, stronger effect = lower value 0.852 | locus YMR058W, strain fet3, stronger effect = lower value 0.878 | locus YNL071W, strain lat1, stronger effect = lower value 0.914 | locus YNL183C, strain NPR1, stronger effect = lower value 0.368 | locus YNL248C, strain rpa49, stronger effect = lower value 0.763 | locus YNL250W, strain rad50, stronger effect = lower value 0.852 | locus YNL298W, strain CLA4, stronger effect = lower value 0.888 | locus YNL322C, strain KRE1 (second series), stronger effect = lower value 0.764 | locus YOR001W, strain rrp6, stronger effect = lower value 0.751 | locus YOR083W, strain WHI5, stronger effect = lower value 0.844 | locus YOR106W, strain vam3, stronger effect = lower value 0.786 | locus YOR184W, strain ser1, stronger effect = lower value 0.783 | locus YOR231W, strain MKK1, stronger effect = lower value 0.295 | locus YOR270C, strain vph1, stronger effect = lower value 0.638 | locus YPL256C, strain CLN2, stronger effect = lower value 0.352 | strain wtn01, stronger effect = lower value 0.853
inactive: locus YAL021C, strain ccr4, stronger effect = lower value 0.923 | locus YAL026C, strain drs2, stronger effect = lower value 0.955 | locus YAL030W, strain snc1, stronger effect = lower value 0.958 | locus YAL040C, strain CLN3, stronger effect = lower value 0.974 | locus YBL061C, strain skt5, stronger effect = lower value 0.942 | locus YBR009C, strain hhf1, stronger effect = lower value 0.912 | locus YBR021W, strain FUR4, stronger effect = lower value 0.954 | locus YBR023C, strain chs3, stronger effect = lower value 0.942 | locus YBR171W, strain sec66, stronger effect = lower value 0.92 | locus YBR229C, strain ROT2, stronger effect = lower value 0.986 | locus YCL029C, strain bik1, stronger effect = lower value 0.995 | locus YCL069W, strain vba3, stronger effect = lower value 0.962 | locus YCR088W, strain abp1, stronger effect = lower value 0.958 | locus YDL005C, strain med2, stronger effect = lower value 0.958 | locus YDL035C, strain GPR1, stronger effect = lower value 0.909 | locus YDL040C, strain nat1, stronger effect = lower value 0.959 | locus YDL074C, strain BRE1, stronger effect = lower value 0.93 | locus YDL101C, strain DUN1, stronger effect = lower value 0.964 | locus YDL134C, strain PPH21, stronger effect = lower value 0.979 | locus YDL185W, strain tfp1, stronger effect = lower value 0.98 | locus YDL192W, strain arf1, stronger effect = lower value 0.976 | locus YDR001C, strain nth1, stronger effect = lower value 0.96 | locus YDR069C, strain doa4, stronger effect = lower value 0.95 | locus YDR101C, strain arx1, stronger effect = lower value 0.994 | locus YDR137W, strain rgp1, stronger effect = lower value 0.943 | locus YDR150W, strain NUM1, stronger effect = lower value 1.01 and 0.989 | locus YDR162C, strain NBP2, stronger effect = lower value 0.988 | locus YDR195W, strain ref2 0.997 | locus YDR297W, strain sur2, stronger effect = lower value 0.965 | locus YDR318W, strain mcm21, stronger effect = lower value 0.966 | locus YDR335W, strain msn5, stronger effect = lower value 0.96 | locus YDR388W, stronger effect = lower value 0.983 | locus YEL037C, strain rad23, stronger effect = lower value 0.94 | locus YEL061C, strain CIN8 (second series), stronger effect = lower value 0.952 | locus YEL061C, strain CIN8, stronger effect = lower value 1.04 | locus YER002W, strain NOP16, stronger effect = lower value 1.02 | locus YER110C, stronger effect = lower value 0.986 | locus YER111C, strain swi4, stronger effect = lower value 0.958 | locus YER155C, strain BEM2, stronger effect = lower value 1 | locus YER167W, strain BCK2, stronger effect = lower value 1.02 | locus YGL086W, strain mad1, stronger effect = lower value 0.956 | locus YGL167C, strain pmr1, stronger effect = lower value 0.959 | locus YGL173C, strain kem1, stronger effect = lower value 0.922 | locus YGL227W, strain vid30, stronger effect = lower value 0.925 | locus YGL248W, strain PDE1, stronger effect = lower value 0.943 | locus YGL253W, strain hxk2, stronger effect = lower value 0.985 | locus YGR078C, strain PAC10, stronger effect = lower value 0.991 | locus YGR229C, strain SMI1, stronger effect = lower value 0.823 | locus YGR252W, strain gcn5, stronger effect = lower value 0.777 | locus YHR027C, strain rpn1, stronger effect = lower value 0.948 | locus YHR079C, strain IRE1 (second series), stronger effect = lower value 0.988 | locus YHR094C, strain hxt1, stronger effect = lower value 0.994 | locus YHR129C, strain ARP1, stronger effect = lower value 0.991 | locus YHR200W, strain rpn10, stronger effect = lower value 0.958 | locus YIL066C, strain RNR3, stronger effect = lower value 0.994 | locus YIL073C, strain SPO22, stronger effect = lower value 0.928 | locus YIR030C, strain dcg1, stronger effect = lower value 0.991 | locus YJL092W, strain hpr5, stronger effect = lower value 0.922 | locus YJL095W, strain BCK1 (second series), stronger effect = lower value 0.963 | locus YJL115W, strain asf1, stronger effect = lower value 0.923 | locus YJL134W, strain LCB3, stronger effect = lower value 0.997 | locus YJL154C, strain vps35, stronger effect = lower value 0.975 | locus YJL166W, strain qcr8, stronger effect = lower value 0.923 | locus YJL168C, strain set2, stronger effect = lower value 1 | locus YJL187C, strain SWE1 (second series), stronger effect = lower value 1 | locus YJL187C, strain SWE1, stronger effect = lower value 0.944 | locus YJR075W, strain HOC1, stronger effect = lower value 0.995 | locus YKL068W, stronger effect = lower value 0.997 | locus YKL085W, strain MDH1 (second series), stronger effect = lower value 0.994 | locus YKL085W, strain MDH1, stronger effect = lower value 0.994 | locus YKL190W, strain CNB1, stronger effect = lower value 1.03 | locus YKR001C, strain vps1, stronger effect = lower value 0.904 | locus YKR026C, strain gcn3, stronger effect = lower value 0.983 | locus YKR091W, strain srl3, stronger effect = lower value 0.975 | locus YLL001W, strain dnm1, stronger effect = lower value 0.963 | locus YLL026W, stronger effect = lower value 0.973 | locus YLL041C, strain sdh2, stronger effect = lower value 0.957 | locus YLR027C, strain aat2, stronger effect = lower value 0.934 | locus YLR039C, strain RIC1, stronger effect = lower value 1.08 | locus YLR058C, strain SHM2, stronger effect = lower value 0.984 | locus YLR102C, strain apc9, stronger effect = lower value 0.99 | locus YLR258W, strain gsy2, stronger effect = lower value 0.965 | locus YLR262C, strain YPT6 (second series), stronger effect = lower value 0.939 | locus YLR262C, strain YPT6, stronger effect = lower value 0.988 | locus YLR268W, strain sec22, stronger effect = lower value 0.957 | locus YLR330W, strain CHS5, stronger effect = lower value 0.989 | locus YLR342W, strain FKS1 (second series), stronger effect = lower value 0.967 | locus YLR342W, strain FKS1, stronger effect = lower value 0.958 | locus YLR370C, strain arc18, stronger effect = lower value 0.972 | locus YLR371W, strain rom2, stronger effect = lower value 0.972 | locus YLR384C, strain iki3, stronger effect = lower value 0.96 | locus YML016C, strain PPZ1, stronger effect = lower value 0.989 | locus YML032C, strain rad52, stronger effect = lower value 0.915 | locus YML124C, strain tub3, stronger effect = lower value 0.997 | locus YMR078C, strain ctf18, stronger effect = lower value 0.98 | locus YMR125W, strain sto1, stronger effect = lower value 0.961 | locus YMR129W, stronger effect = lower value 0.967 | locus YMR205C, strain PFK2, stronger effect = lower value 0.878 | locus YMR223W, strain ubp8, stronger effect = lower value 0.918 | locus YMR231W, strain pep5, stronger effect = lower value 0.973 | locus YMR263W, strain SAP30, stronger effect = lower value 0.948 and 0.997 | locus YMR307W, strain GAS1, stronger effect = lower value 0.781 and 0.985 | locus YNL067W, strain RPL9B, stronger effect = lower value 0.947 | locus YNL175C, strain NOP13, stronger effect = lower value 0.984 | locus YNL197C, strain WHI3, stronger effect = lower value 1.01 | locus YNL209W, strain ssb2, stronger effect = lower value 0.965 | locus YNL224C, strain SQS1, stronger effect = lower value 1 | locus YNL233W, strain BNI4, stronger effect = lower value 0.959 | locus YNL271C, strain bni1, stronger effect = lower value 0.947 | locus YNL307C, strain MCK1, stronger effect = lower value 0.96 | locus YNL322C, strain KRE1, stronger effect = lower value 1 | locus YNR049C, strain mso1, stronger effect = lower value 0.964 | locus YNR052C, strain pop2, stronger effect = lower value 0.994 | locus YOL006C, strain TOP1, stronger effect = lower value 0.789 | locus YOL012C, strain htz1 0.791 | locus YOL147C, strain pex11, stronger effect = lower value 0.981 | locus YOR061W, strain CKA2, stronger effect = lower value 0.996 | locus YOR069W, strain VPS5, stronger effect = lower value 0.996 | locus YOR070C, strain gyp1, stronger effect = lower value 0.968 | locus YOR080W, strain dia2, stronger effect = lower value 0.924 | locus YOR083W, strain WHI5 (second series), stronger effect = lower value 1.01 | locus YOR136W, strain idh2, stronger effect = lower value 0.967 | locus YOR144C, strain elg1, stronger effect = lower value 0.984 | locus YOR265W, strain rbl2, stronger effect = lower value 0.957 | locus YOR290C, strain snf2, stronger effect = lower value 0.872 | locus YOR316C, strain cot1, stronger effect = lower value 0.989 | locus YPL051W, strain arl3, stronger effect = lower value 0.942 | locus YPL055C, strain LGE1, stronger effect = lower value 0.777 | locus YPL078C, strain atp4, stronger effect = lower value 0.918 | locus YPL106C, strain sse1, stronger effect = lower value 1.05 | locus YPL240C, strain hsp82, stronger effect = lower value 0.976 | locus YPR119W, strain clb2, stronger effect = lower value 0.992 | locus YPR141C, strain kar3, stronger effect = lower value 0.991 | locus YPR163C, strain tif3, stronger effect = lower value 0.984 | locus YPR167C, strain met16, stronger effect = lower value 0.991
